Source: PubChem BioAssay (NCI)
The panel holds about 83,000 compounds, 20% with a hit somewhere; the sample as a whole holds those more often.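 Each cell line was grown in a 96-well plate and treated with one concentration of compound for 48 hours. Values below 10 were considered active.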 A number with no mark means an inactive call.

What follows are molecules tested on UO-31 renal (assay: NCI-60 one-dose screen, 48 h (100 = growth as untreated, 0 = no growth, -100 = all killed)). Conditions: 10 µM unless noted.
Experimental: Growth inhibition of the UO-31 human tumor cell line is measured as a screen for anti-cancer activity. Cells are grown in 96 well plates and exposed to the test compound for 48 hours. Compounds are tested at a single concentration, which is 10^-5 M for most compounds. The reported endpoint is percent growth (GI% or GIPRCNT), where numbers from 0 - 100% represent growth inhibition, and numbers from -100% - 0 represent cell death. For example, a value of 40 represents 60% growth inhibition. A value of 0 means no net growth occurred over the course of the experiment. A value of -40 indicates 40% of cells at the beginning of the experiment died by the end of the experiment. A value of -100 means all cells are dead at the end of the experiment.
NCI-60 Human Tumor Cell Lines Screen was performed using the standard one-dose NCI protocol, which is described in more detail at https://dtp.cancer.gov/discovery_development/nci-60/default.htm.
Compounds with GIPRCNT values below 10 were considered active. Activity score was based on GIPRCNT using the following formula: […]
Score is 0 for GIPRCNT values of 100 or above, 50 for GIPRCNT values of 0, and 100 for GIPRCNT values of -100.

Structure (SMILES) | growth [%]
Cc1cccc(-[n+]2noc(N)n2)c1 | 49.7
CC12CCC3c4ccc(O)cc4CCC3C1CCC2=O (stereo not given) | 81.7
CC(=O)c1cc(O)ccc1O | 88.9
CC(=O)Nc1ccc(/C=C2\SC(=S)N(/C=C(\C(C)=O)C(N)=O)C2=O)cc1 | 68.4
O=C(O)CSCC(=O)Nc1cc(C(F)(F)F)ccc1Cl | 84.4
CC(=O)NCNC(C)=O | 105
O=C1C=Cc2ccccc2/C1=C/c1[nH]c(=O)[nH]c1O | 52.5
S=c1nc2[nH]c3ccccc3c2n[nH]1 | 88.6
COc1cccc(N=CNc2cccc(OC)c2)c1 | 91.1
CCOC(=O)c1cc(C)[nH]c(=O)c1C#N | 105
CCCCCC#CC(=O)O | 81.5
NC(CO)(CO)c1ccccc1 | 88.6
COc1ccc(Br)c2c1C(=O)CC2 | 85.4
CC(C)C(C)(C)C(=O)C(C)(C)C(C)(C)C | 95.5
CC1CCC(C(C)(C)[N+](C)(C)C)CC1 (stereo not given) | 94.8
C=CC(C)C(C)(C)O (stereo not given) | 87.2
CC(C)NC(=O)OCc1c(COC(=O)NC(C)C)c(-c2ccc(Cl)cc2)n2c1CCC2 | 50.6
Nc1ncc([N+](=O)[O-])cn1 | 90
O=S1(=O)c2ccccc2Oc2ccccc21 | 93.9
N#C/C(=C\c1ccc(C#N)cc1)C(=O)c1ccccc1 | 89.1

Structure (SMILES) | growth [%]
COC1OC(C(COC(C)=O)OC(C)=O)C(OC(C)=O)C(OC(C)=O)C1OC(C)=O (stereo not given) | 83.8
Nc1c(O)c(S(=O)(=O)O)c(O)c2c1C(=O)c1ccccc1C2=O | 12.2
NC(=S)N/N=C/c1ccc(OC(=O)COc2ccc(Cl)cc2)cn1 | 24.9
ON1CCCC1 | 95.5
NCCCN1CCCC1=O | 95.7
CCC1CCC(C)NC1 (stereo not given) | 93.5
OCCNc1ccccc1 | 90.9
Oc1ccc(CCC2CCNc3ccccc32)cc1 (stereo not given) | 78.9
Oc1ccc2ccccc2c1CN1CCOCC1 | 74.6
Cc1ccc(O)c(N)c1 | 87.9
Nc1nc(Cl)cc(Cl)n1 | 95.2
Nc1nc(N)nc(N2CCCCC2)n1 | 87.4
CCCC(=O)c1cccs1 | 98
Nc1cccc2cccc(O)c12 | 52.8
CCOC(=O)c1c(C)[nH]c(C)c1C=O | 104
CC(C)Sc1ncnc2nc[nH]c12 | 95.9
O=C(c1cccc(C(=O)c2ccc3c4c(cccc24)C(=O)N(c2ccccc2)C3=O)c1)c1ccc2c3c(cccc13)C(=O)N(c1ccccc1)C2=O | 89.8
O=c1cc(Cl)nc2ccccn12 | 84
NCC(O)C(O)C(O)C(O)CO (stereo not given) | 93.2
CCCOCc1cn[nH]n1 | 91.6
